Of roughly 8,800 targets only a part is listed; those with a hit were picked by preference. About 0.5% of all pairs of compound and target were hits. A number with no mark means an inactive call.
Legend:
Assay in all cases: log2 fold change, soluble protein after heating vs DMSO (PISA); higher = thermal stabilisation; K562 lysate, 10 uM; active = over 0.2 and 3.5 SD of the protein, either way, in both replicates (recomputed)
[1] = compound: C#Cc1cccc(Nc2ncnc3cc(OCCOC)c(OCCOC)cc23)c1 [erlotinib]
In short: (§1)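 Following dounce homogenisation of K562 pellets in PBS pH 7.4 with 1 mM MgCl2, crude extract at 1 mg/mL protein was incubated for 30 min with 10 μM compound. Aliquots were then heated for 3 min over 48°C-58°C and pooled, NP-40 was added to 0.5% at 4°C, and soluble protein was recovered as the supernatant at 21,000xg for 90 min. Channel-sum-equalised TMTpro 16plex LC-MS/MS quantified this protein. Each value, from duplicates, is a log-two fold change in thermal stability relative to solvent controls.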

[2] = compound: C/C(=N\NC(=O)C1=CC(=CC=C1)S(=O)(=O)N2CCOCC2)/C3=C(C=CC(=C3)Cl)O
In short: as §1

[3] = compound: C1=CC(=CC=C1C2=NC3=C(N2)C=C(C=C3)C(=O)N)OC4=CC=C(C=C4)Cl
In short: as §1

[4] = compound: C1=CC2=C(C=CC(=C2)/C=C\3/C(=O)NC(=NCC4=CC=CS4)S3)N=C1
In short: as §1

[5] = compound: C1=CC2=NC=CN=C2C=C1/C=C/3\C(=O)NC(=O)S3
In short: as §1

[6] = compound: C1=CC=C(C=C1)C2=NC(=C(N2)C3=CC=NC=C3)C4=CC(=C(C=C4)Cl)O
In short: as §1

[7] = compound: C1=CC=C2C(=C1)C3=NNC4=CC=CC(=C43)C2=O
In short: as §1

[8] = compound: C1CCN(C1)C(=O)NC2=CC=CC(=C2)NC3=NC=C(C(=N3)NCCC4=CN=CN4)Br
In short: as §1

[9] = compound: C1CN(CCC1(CC2=CC=C(C=C2)Cl)N)C3=NC=NC4=C3C=CN4
In short: as §1

[10] = compound: C1COCCN1CCN2C3=CC=CC=C3N=C2NC(=O)C4=CC(=CC=C4)[N+](=O)[O-] [IRAK-1-4 Inhibitor I]
In short: as §1

Chain of UniProt Q9UJA2 (Q9UJA2 whole entry, looked up): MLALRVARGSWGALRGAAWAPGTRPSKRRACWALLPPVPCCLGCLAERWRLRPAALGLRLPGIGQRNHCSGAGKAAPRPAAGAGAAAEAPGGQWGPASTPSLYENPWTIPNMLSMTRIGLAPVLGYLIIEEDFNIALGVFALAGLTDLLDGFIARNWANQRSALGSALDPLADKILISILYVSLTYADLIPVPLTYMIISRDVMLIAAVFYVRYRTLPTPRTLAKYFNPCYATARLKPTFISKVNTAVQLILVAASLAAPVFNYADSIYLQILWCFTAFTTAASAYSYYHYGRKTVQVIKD
Chain of UniProt P50570 (P50570 whole entry, looked up): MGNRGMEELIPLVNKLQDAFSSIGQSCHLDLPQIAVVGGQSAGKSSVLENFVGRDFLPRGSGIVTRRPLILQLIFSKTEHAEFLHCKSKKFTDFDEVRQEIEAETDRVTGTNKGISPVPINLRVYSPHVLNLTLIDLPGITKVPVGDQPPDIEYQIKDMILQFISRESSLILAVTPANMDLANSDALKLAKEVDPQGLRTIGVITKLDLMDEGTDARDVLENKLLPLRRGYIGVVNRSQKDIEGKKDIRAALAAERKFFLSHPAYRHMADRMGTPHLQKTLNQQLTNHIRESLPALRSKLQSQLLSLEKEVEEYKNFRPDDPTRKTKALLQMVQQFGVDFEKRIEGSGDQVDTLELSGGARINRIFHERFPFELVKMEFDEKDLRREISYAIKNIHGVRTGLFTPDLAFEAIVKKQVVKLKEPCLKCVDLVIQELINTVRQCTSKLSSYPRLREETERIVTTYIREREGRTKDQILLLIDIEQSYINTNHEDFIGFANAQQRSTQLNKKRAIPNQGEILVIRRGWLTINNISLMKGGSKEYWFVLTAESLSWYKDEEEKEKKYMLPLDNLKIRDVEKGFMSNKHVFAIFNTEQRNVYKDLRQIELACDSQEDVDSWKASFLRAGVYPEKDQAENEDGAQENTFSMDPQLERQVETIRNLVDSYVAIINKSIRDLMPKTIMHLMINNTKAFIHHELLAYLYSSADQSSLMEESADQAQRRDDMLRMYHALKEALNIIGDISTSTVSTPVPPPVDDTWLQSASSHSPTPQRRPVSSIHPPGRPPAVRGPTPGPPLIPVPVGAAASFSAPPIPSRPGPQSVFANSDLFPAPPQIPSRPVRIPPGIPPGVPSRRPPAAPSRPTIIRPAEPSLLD
Chain of UniProt Q96EP1 (Q96EP1 whole entry, looked up): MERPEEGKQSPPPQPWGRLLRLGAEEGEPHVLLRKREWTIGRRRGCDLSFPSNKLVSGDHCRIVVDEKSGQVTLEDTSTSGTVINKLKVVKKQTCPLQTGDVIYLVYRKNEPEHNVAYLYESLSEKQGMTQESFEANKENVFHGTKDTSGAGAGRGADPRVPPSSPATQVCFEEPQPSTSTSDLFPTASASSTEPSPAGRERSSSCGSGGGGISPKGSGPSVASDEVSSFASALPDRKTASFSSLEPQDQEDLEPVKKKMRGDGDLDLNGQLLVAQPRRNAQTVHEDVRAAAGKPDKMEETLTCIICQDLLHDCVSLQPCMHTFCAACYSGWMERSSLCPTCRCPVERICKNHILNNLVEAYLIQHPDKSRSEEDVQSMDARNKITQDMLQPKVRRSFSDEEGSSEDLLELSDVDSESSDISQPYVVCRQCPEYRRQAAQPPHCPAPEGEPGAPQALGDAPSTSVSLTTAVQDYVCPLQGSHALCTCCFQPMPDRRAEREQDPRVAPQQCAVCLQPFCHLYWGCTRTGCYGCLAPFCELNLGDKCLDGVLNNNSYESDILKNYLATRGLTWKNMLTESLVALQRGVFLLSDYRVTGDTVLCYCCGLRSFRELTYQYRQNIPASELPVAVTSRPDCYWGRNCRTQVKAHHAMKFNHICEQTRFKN
Chain of UniProt P53355 (P53355 whole entry, looked up): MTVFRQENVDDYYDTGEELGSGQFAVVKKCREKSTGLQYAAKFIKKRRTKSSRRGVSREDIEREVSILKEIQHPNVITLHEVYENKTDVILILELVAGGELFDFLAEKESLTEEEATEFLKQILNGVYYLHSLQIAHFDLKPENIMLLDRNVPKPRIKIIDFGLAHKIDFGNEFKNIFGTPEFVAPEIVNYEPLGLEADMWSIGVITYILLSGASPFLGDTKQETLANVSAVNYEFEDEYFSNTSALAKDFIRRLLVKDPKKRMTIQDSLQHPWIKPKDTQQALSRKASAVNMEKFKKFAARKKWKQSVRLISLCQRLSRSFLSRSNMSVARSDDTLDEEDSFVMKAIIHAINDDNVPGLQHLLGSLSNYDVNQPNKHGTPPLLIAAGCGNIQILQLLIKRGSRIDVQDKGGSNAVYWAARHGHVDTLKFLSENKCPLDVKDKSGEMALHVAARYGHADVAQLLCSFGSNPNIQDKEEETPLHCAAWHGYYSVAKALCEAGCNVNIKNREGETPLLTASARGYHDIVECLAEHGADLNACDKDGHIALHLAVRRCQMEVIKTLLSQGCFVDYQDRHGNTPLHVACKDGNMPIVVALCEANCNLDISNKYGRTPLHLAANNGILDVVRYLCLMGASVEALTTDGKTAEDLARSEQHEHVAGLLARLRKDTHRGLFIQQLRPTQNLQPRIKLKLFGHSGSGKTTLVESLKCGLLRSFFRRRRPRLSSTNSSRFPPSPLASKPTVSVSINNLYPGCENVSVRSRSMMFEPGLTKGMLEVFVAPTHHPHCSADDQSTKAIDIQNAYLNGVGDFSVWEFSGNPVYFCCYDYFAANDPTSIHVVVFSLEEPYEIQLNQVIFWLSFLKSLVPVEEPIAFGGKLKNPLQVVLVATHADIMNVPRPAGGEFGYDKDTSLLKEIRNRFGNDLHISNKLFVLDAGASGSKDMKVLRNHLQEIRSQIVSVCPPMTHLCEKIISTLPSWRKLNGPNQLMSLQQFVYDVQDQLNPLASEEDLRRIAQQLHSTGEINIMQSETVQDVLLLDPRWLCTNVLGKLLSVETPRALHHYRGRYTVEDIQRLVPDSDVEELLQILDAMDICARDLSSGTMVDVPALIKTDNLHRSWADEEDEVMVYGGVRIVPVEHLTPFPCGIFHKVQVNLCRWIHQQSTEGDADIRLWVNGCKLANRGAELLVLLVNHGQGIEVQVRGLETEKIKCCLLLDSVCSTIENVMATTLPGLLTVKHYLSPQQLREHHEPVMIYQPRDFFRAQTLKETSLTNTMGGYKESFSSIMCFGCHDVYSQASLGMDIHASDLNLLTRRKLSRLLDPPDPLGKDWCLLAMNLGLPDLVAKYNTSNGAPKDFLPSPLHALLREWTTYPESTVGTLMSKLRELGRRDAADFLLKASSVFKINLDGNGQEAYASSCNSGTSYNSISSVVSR
Chain of UniProt P24311 (P24311 whole entry, looked up): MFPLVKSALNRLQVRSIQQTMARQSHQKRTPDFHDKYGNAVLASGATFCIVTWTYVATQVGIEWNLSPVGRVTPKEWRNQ
Chain of UniProt Q08345 (Q08345 whole entry, looked up): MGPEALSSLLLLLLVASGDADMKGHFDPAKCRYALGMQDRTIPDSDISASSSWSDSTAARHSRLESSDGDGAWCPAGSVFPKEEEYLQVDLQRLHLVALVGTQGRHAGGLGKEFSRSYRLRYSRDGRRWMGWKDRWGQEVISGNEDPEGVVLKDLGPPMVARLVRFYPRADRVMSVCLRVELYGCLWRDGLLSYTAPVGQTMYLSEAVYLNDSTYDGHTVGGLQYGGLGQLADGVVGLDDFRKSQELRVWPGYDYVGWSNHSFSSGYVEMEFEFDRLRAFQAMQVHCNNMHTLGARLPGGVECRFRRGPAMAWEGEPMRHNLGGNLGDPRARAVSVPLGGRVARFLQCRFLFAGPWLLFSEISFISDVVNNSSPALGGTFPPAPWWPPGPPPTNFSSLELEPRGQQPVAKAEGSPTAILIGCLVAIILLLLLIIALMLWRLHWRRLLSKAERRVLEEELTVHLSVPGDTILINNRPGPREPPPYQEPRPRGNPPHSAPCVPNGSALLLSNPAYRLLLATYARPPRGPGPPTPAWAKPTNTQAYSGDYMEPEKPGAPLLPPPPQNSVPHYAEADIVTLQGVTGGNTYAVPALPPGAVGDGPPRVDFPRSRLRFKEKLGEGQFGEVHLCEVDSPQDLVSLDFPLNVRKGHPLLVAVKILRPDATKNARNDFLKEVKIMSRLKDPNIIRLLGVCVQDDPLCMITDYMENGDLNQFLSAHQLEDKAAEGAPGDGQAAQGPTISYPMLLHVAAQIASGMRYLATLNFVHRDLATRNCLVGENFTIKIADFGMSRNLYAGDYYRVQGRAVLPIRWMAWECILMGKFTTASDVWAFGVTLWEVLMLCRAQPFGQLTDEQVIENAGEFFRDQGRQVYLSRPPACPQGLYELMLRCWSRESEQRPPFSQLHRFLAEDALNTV
Chain of UniProt O14810 (O14810 whole entry, looked up): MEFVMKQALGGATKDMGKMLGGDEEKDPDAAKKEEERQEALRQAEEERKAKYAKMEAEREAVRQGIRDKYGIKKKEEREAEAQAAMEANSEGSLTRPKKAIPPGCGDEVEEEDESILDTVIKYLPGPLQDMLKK
Chain of UniProt O15247 (O15247 whole entry, looked up): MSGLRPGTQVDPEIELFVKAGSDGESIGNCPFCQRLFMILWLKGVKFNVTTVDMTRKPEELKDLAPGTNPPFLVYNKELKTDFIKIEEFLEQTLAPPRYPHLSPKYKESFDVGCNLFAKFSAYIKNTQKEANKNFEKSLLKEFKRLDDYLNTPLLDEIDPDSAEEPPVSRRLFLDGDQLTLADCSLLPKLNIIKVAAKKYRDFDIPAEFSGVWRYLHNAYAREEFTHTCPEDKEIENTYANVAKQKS
Chain of UniProt Q6UX07 (Q6UX07 whole entry, looked up): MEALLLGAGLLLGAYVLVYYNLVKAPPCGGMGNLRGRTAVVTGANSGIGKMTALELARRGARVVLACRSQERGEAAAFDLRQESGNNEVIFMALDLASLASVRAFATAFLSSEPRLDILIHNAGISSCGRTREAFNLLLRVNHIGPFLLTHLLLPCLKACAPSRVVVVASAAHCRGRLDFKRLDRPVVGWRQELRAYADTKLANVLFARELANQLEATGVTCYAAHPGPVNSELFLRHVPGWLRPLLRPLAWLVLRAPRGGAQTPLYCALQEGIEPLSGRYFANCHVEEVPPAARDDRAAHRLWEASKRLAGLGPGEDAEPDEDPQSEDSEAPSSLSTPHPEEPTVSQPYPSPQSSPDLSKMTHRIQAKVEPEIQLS

Target | log2 fold change [1] | log2 fold change [2] | log2 fold change [3] | log2 fold change [4] | log2 fold change [5] | log2 fold change [6] | log2 fold change [7] | log2 fold change [8] | log2 fold change [9] | log2 fold change [10]
CLIC2 (UniProt O15247) | 0.036 | 0.022 | -0.005 | -0.03 | -0.014 | -0.014 | -0.014 | 0.019 | 0.015 | 0.006
DDX4 (UniProt Q9NQI0) | -0.043 | 0.165 | -0.112 | -0.028 | -0.055 | 0.114 | -0.004 | 0.002 | 0.011 | -0.109
CRLS1 (UniProt Q9UJA2) | 0.074 | – | -0.085 | – | 0.087 | 0.056 | – | – | – | -0.021
DONSON (UniProt Q9NYP3) | 0 | – | 0.051 | – | 0.014 | 0.06 | – | – | – | -0.021
CSAD isoform 3 (UniProt Q9Y600) | -0.02 | – | 0.064 | – | -0.115 | 0.044 | – | – | – | -0.02
CPLX1 (UniProt O14810) | – | -0.059 | – | 0.062 | – | 0.012 | 0.114 | 0.012 | -0.048 | 0.027
DDR1 isoform 5 (UniProt Q08345) | – | – | – | – | 0.044 | 0.04 | – | -0.011 | -0.016 | 0.097
CHMP4A (UniProt H0YIN6) | – | – | – | – | 0.06 | -0.055 | – | – | – | 0.142
DHRS13 (UniProt Q6UX07) | 0.227 | – | -0.074 | – | -0.142 | 0.133 | – | – | – | -0.162
DAPK1 isoform 3 (UniProt P53355) | -0.015 | -0.17 | -0.306 | -0.274 | – | 0.061 | 0.181 | – | – | 0.008
CLIP1, A0A3B3ITA2 | – | 0.025 | – | 0.004 | – | -0.039 | -0.103 | – | – | 0.121
CSNK1D (UniProt P48730) | – | -0.32 | – | -0.06 | 0.039 | 0.124 | 0.415 (active) | -0.031 | 0.013 | -0.048
DLGAP5 isoform 3 (UniProt Q15398) | – | – | – | – | -0.009 | – | – | – | – | –
DNA2 (UniProt P51530) | -0.019 | 0.071 | -0.054 | -0.163 | – | -0.032 | 0.044 | 0.027 | 0.077 | -0.033
COX7B (UniProt P24311) | -0.024 | 0.026 | 0.009 | -0.011 | – | -0.003 | 0.022 | -0.085 | 0.022 | 0.025
CHFR (UniProt Q96EP1) | -0.011 | 0.179 | 0.066 | -0.068 | – | -0.027 | 0.257 | -0.023 | -0.013 | -0.011
DNM2 isoform 4 (UniProt P50570) | 0.099 | – | 0.107 | – | – | 0.072 | – | -0.11 | -0.011 | 0.133
CNOT2 (UniProt F8VRS8) | 0.307 | – | 0.101 | – | – | – | – | – | – | –
CLIP1 isoform 2 (UniProt P30622) | -0.067 | – | 0.056 | – | -0.082 | -0.055 | – | 0.023 | 0.023 | 0.026
DCTN1 isoform 4 (UniProt Q14203) | -0.021 | -0.166 | 0.065 | -0.109 | – | 0.098 | 0.126 | -0.141 | 0 | 0.02

Source: the supplement of paper PMC10849652
